Bioassay records: PubChem BioAssay, National Center for Advancing Translational Sciences (NCATS)
Sampled rows, rich in hits. Any-hit rate of the full collection: about 9.9%.
ALDH1A1 inh: blocks purified human ALDH1A1 activity | P00352 | Purified ALDH1A1, NADH fluorescence, propionaldehyde substrate | Potency, µM (doses to about 75.3 µM), inactives show at the highest dose activity, negative = inhibition, usual class: inhibitors | 220,000 compounds, 7.3% hits; active means well fitted inhibition curve with a large enough effect, not every such curve was filed as active; inconclusive means small, poorly fitted or top-dose-only effect, or another doubt; inactive means no such curve, though single readings can be large or run the other way;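 further: plate controls were no enzyme wells and a reference inhibitor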
JMJD2E inh: JMJD2E (human) inhibition. B2RXH2. JMJD2E catalytic domain, FDH-coupled NADH fluorescence (FDH is formaldehyde dehydrogenase). AID 2147. 230,000 compounds, 1.6% hits. Potency, µM (top dose mostly 57.1 µM), without a hit: top-dose activity change, negative = inhibition, actives largely listed as inhibitors; active means well fitted inhibition curve with a large enough effect, not every such curve was filed as active; inconclusive means small, poorly fitted or top-dose-only effect, or another doubt; inactive means no such curve, though single readings can be large or run the other way;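 further: 0% = wells with enzyme and -100% = buffer wells without enzyme; nearly all actives have a fitted effect of over 50% in size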
Target sequence (B2RXH2 1-337 limits assumed): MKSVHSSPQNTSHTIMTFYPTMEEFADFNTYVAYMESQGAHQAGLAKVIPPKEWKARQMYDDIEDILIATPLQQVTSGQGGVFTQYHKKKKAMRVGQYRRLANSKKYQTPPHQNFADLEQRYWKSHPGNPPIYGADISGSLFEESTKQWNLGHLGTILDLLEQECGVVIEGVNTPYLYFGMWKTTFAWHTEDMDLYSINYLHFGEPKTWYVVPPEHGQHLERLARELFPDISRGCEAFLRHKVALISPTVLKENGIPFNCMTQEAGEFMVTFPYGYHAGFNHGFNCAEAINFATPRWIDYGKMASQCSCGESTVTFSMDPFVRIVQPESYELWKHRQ
Tau fluor cs: counter-screen for tau fibril formation inhibitors; tau K18 P301L Alexa594 fluorescence, heparin fibrillization; Potency, µM (highest dose often 57.7 µM), without a hit: at the highest dose activity change, negative = decrease; 280,000 compounds, 0.93% hits; AID 1463; further: nearly all actives have a fitted effect of over 55% in size
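Human tau K18 P301L (15 uM unlabeled, 0.24 uM Alexa 594-labeled) in 100 mM sodium acetate pH 7 with 20 uM heparin, 6 hr at 37 C. ThT 30 uM added, 1 hr ambient; Alexa 594 FP and total fluorescence read at 555/632 nm.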
Tau ThT inhib: blocks human tau fibril formation measured by thioflavin T; P10636; recombinant tau K18 P301L (four-repeat tau fragment), heparin-induced fibrillization, ThT fluorescence; Potency, µM (series often up to 57.4 µM), without a hit: at the top dose activity, negative = inhibition, usual class: inhibitors; 270,000 compounds, 2.1% hits; AID 1460; further: nearly all actives have a fitted effect of over 55% in size
Target sequence (P10636 561-689 P618L limits assumed): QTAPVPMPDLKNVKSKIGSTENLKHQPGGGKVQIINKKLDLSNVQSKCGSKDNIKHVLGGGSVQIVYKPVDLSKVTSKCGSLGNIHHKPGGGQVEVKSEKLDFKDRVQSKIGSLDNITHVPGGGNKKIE
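Recombinant human tau K18 fragment […] carrying P301L, 15 uM unlabeled plus 0.24 uM Alexa 594-labeled, was fibrillized with 20 uM heparin in 100 mM sodium acetate pH 7 for 6 hr at 37 C; 30 uM ThT fluorescence read after 1 hr.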
Tau FP inhib: inhibitors of human tau fibril formation. K18 P301L tau heparin fibrillization, Alexa594 FP, 6 h. P10636. Potency, µM (titrated, usually from 57.7 µM), without a hit: at the top dose activity, negative = inhibition, actives largely listed as inhibitors. 280,000 compounds, 0.39% hits; further: nearly all actives have a fitted effect of over 55% in size
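Steps: dispense K18 P301L tau (15 uM plus 0.24 uM Alexa 594 tracer, final) in pH 7 sodium acetate; add compound; add heparin (20 uM final); incubate 6 hr, 37 C; add ThT (30 uM final); after 1 hr ambient, read FP.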
HPGD block: blocks human HPGD enzyme activity; 150,000 compounds, 4.3% hits; purified HPGD, NADH fluorescence kinetic, PGE2 substrate; Potency, µM, for the others: at the highest dose activity change, negative = inhibition, usual class: inhibitors; AID 894; P15428; active means well fitted inhibition curve with a large enough effect, not every such curve was filed as active; inconclusive means small, poorly fitted or top-dose-only effect, or another doubt; inactive means no such curve, though single readings can be large or run the other way
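NADH formation kinetics: reaction with 30 uM PGE2 and 1 mM NAD+ (final), 20 nM enzyme, Tris-HCl pH 8 with Tween 20, after 15 min compound preincubation at room temperature. Fluorescence change, last versus first of five reads.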
* hit, by the source's call; ? = inconclusive; . = no result shown; ! = a repeat was not active; [ ] = dose if it differs, or a comment. Unless noted, the call rests on the fitted dose curve; in most records, active means well fitted curve in the direction sought with a large enough effect; inconclusive means small, poorly fitted or top-dose-only effect, or another doubt; inactive means no such curve, though single readings can be large; an effect the other way counts as inactive or inconclusive. Unless noted, on the % scale 0 is the no-effect control and ±100 the full control effect; potency means the concentration at half of the fitted maximal effect.

SMILES	ALDH1A1 inh	JMJD2E inh	Tau fluor cs	Tau ThT inhib	Tau FP inhib	HPGD block
O=[N+]([O-])c1cc(O)c(O)c([N+](=O)[O-])c1	?	10µM*	-11%	?	6%	?
CC1OC(OC2C(O)CC(OC3C(O)CC(OC4CCC5(C)C(CCC6C5CCC5(C)C(C7=CC(=O)OC7)CCC65O)C4)OC3C)OC2C)CC(O)C1O (configuration not stated)	3%	.	4%	-22%	11%	-5%
CC(C)(C)OOC(=O)c1ccccc1	?	.	.	.	.	-9%
Cc1ccc(/C=C2/C(=O)NC(=O)N(CC3CCCO3)C2=O)s1 (configuration not stated)	10µM*	-8%	-3%	?	-5%	14µM*
C=CC[N+]1(C)CCC23c4c5ccc(O)c4O[C@H]2C(=O)CC[C@@]3(O)C1C5 (some centres not stated)	-15%	.	1%	0%	5%	.
Oc1ccccc1-c1ccccc1	18µM*	.	.	.	.	?
Cc1ccccc1-n1c(C)cc(/C=C2/C(=O)NC(=O)N(Cc3ccco3)C2=O)c1C	3.5µM*	-19%	-9%	?	5%	-18%
CC(C)(C)c1[nH]nc2c1C(c1ccoc1)C(C#N)=C(N)O2 (configuration not stated)	16µM*	0%	-12%	-22%	-7%	-17%
N#CC1=C(N)Oc2n[nH]c(-c3cccs3)c2C1c1ccsc1 (configuration not stated)	-4%	?	-26%	13µM*	?	-14%
O=C(O)CC1OCC=C2CN3CCC45C6=CC(=O)C(=O)C([N+](=O)[O-])=C6NC4C1C2CC35 (configuration not stated)	8%	0.063µM*	?	7.1µM*	?	.
COc1ccc(CN2C(=O)CC(=O)NC2=O)cc1	?	-2%	-14%	25µM*	?	.
CC(=O)N1CCN(c2ccc(OC[C@@H]3CO[C@@](Cn4ccnc4)(c4ccc(Cl)cc4Cl)O3)cc2)CC1	-8%[20.9 µM]	5%[25.5 µM]	.	.	.	1%
NC(=O)c1ccc(OCC(O)CN2CC=C(c3ccc(F)cc3)CC2)cc1 (configuration not stated)	3%	3%	-5%	-14%	-2%	-8%
O=C(Cl)C(Cl)(Cl)Cl	-5%	.	.	.	.	-2%
CCCCCCCCCCCCCC(=O)O[C@@H]1[C@@H](C)[C@@]2(O)[C@H](C=C(CO)C[C@]3(O)C(=O)C(C)=C[C@@H]23)[C@@H]2C(C)(C)C12OC(C)=O (some centres not stated)	-2%	.	-8%	?	0%	.
ClC(Cl)Br	3%	.	.	.	.	-6%
COc1cccc(C(=O)C2CCCN(Cc3ccccn3)C2)c1 (configuration not stated)	-6%	-17%	-4%	-8%	-7%	.
C=CCN1C(=O)NC(=O)/C(=C/c2ccc(OC)c(CSc3ccccn3)c2)C1=O	13µM*	-23%	-7%	?	-9%	28µM*
CC1=C2C(=CO[C@H](C)[C@H]2C)C(=O)C(C(=O)O)=C1O	-2%	-7%	-27%	?	-5%	-6%
[O-][Cl+2]([O-])O	?	.	.	.	.	-7%
CN(C)c1ccc(/C=C/[N+](=O)[O-])cc1	?	-2%	?	10µM*	-1%	-20%
Cc1ccc2c(c1)N(CCC(=O)N1CCC3(CC1)OCCO3)C(=O)C(C)O2 (configuration not stated)	?	-3%	9%	-1%	6%	-10%
NC1CCc2cc(O)c(O)cc2C1 (configuration not stated)	7.9µM*!	?	?	?	?	-14%
Cc1ccc(N2C(=O)NC(=O)/C(=C/c3ccc(OC(=O)c4cccs4)cc3)C2=O)cc1	?	20µM*	-13%	?	-9%	28µM*
O=c1[nH]c(=S)n(Cc2ccco2)c(O)c1C=NCc1cccs1	7.9µM*	-2%	-22%	-8%	-7%	25µM*
SMILES	ALDH1A1 inh	JMJD2E inh	Tau fluor cs	Tau ThT inhib	Tau FP inhib	HPGD block
CCCCN1C(=O)/C(=C/c2ccc(N3CCCCCC3)cc2)C(=O)NC1=S	0.2µM*	6%	-2%	?	8%	-15%
O=C1NC(=O)N(c2ccccc2F)C(=O)/C1=C/c1ccc(Oc2ccc([N+](=O)[O-])cn2)cc1	?	?	-30%	?	-16%	.
CN(C)c1ccc(/C=C2/C(=O)NC(=O)N(CCc3ccc(F)cc3)C2=O)cc1	0.63µM*	-26%	1%	?	-10%	10µM*
O=C1NC(=O)N(c2ccccc2)C(=O)/C1=C/C=C/c1ccco1	.	-12%	.	.	.	.
CNCc1ccccc1	1%	?	?	?	-16%	-9%
COc1ccc(N2C(=O)NC(=O)/C(=C/c3cccc(OC(=O)c4cccs4)c3)C2=O)cc1Cl	?	-15%	-20%	?	?	32µM*
CCCCOCCOP(=O)(OCCOCCCC)OCCOCCCC	4%	.	.	.	.	-4%
COC(=O)[C@H]1C[C@H]2CC[C@H](O)C[C@H]2N1CC1CC1	-5%	-9%	-4%	-1%	-1%	-7%
